The sample as a whole holds a higher share of hits than the screen did.
CBX7 inh = CBX7 chromodomain binding inhibitors, primary screen, biochemical, AlphaScreen; normalised signal (fraction of DMSO) (concentration not given with the values); actives 1.1% (n = 66,000); AlphaScreen His6-CBX7 / biotin-H3K27me3 peptide binding; active compounds read low; in the data active = normalised signal below about 0.5
Target sequence (O95931 whole entry, looked up): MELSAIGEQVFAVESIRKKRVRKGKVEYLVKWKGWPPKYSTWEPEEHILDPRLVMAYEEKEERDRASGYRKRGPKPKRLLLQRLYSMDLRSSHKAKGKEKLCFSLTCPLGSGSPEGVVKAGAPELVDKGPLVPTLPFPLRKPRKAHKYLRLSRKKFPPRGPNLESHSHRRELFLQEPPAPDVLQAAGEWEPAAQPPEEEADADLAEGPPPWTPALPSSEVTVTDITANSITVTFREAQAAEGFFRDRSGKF
* marks the source's active call; other numbers are inactive results; ! = not active in a repeat.

How did Cc1oc(-c2ccccc2F)nc1CN1CCC(C(=O)NCc2cccs2)CC1 do in these assays?
CBX7 inh: 0.97

How did O=C(CN1CCCCC1)Nc1c2c(nc3ccccc13)CCCC2 do in these assays?
CBX7 inh: 0.9

How did CC(NS(=O)(=O)c1ccc(F)cc1)C(c1cccs1)N1CCN(c2ccccc2)CC1 (stereo unspecified) do in these assays?
CBX7 inh: 0.86

What do the screens show for `COc1ccc(N2CCN(C3CC(=O)N(c4cccc(Cl)c4)C3=O)CC2)cc1` (stereo unspecified)?
CBX7 inh: 1.1

How did O=C(Nc1nnc(-c2ccc(Cl)s2)o1)c1ccc(S(=O)(=O)N2CCCCC2)cc1 do in these assays?
CBX7 inh: 0.16*

Results for Cc1[nH]c2c(Cl)cccc2c(=O)c1CN1CCOCC1 ?
CBX7 inh: 1

Results for Cc1onc(-c2ccccc2)c1C(=O)NCCN1CCOCC1 ?
CBX7 inh: 1.1

What do the screens show for `CCOc1ccc(Nc2cc(C(=O)NCc3ccccc3Cl)c3ccccc3n2)cc1`?
CBX7 inh: 1

What do the screens show for `Cc1ccccc1Nc1c(-c2ccc(Cl)cc2)nc2ccccn12`?
CBX7 inh: 1

Results for Cc1nc2cc(C(=O)NC3CCCC3)ccc2n1-c1cccc(F)c1 ?
CBX7 inh: 0.97

How did CC1CCCCN1S(=O)(=O)c1ccc2[nH]c(=O)cc(C(=O)NC3CCCC3)c2c1 (stereo unspecified) do in these assays?
CBX7 inh: 0.94

What do the screens show for `CCCN(CCC)S(=O)(=O)c1ccc(C(=O)Nc2nnc(C)o2)cc1`?
CBX7 inh: 0.083*

How did Cc1onc(-c2ccccc2Cl)c1C(=O)Nc1ccc(C(=O)O)cc1 do in these assays?
CBX7 inh: 1

How did O=C(CSc1nnc(CNC(=O)c2cccs2)o1)Nc1cccc(F)c1 do in these assays?
CBX7 inh: 1.1

Results for Cc1nnc(NC(=O)c2ccc(S(=O)(=O)N3CCCCCC3)cc2)o1 ?
CBX7 inh: 0.002*

Results for CCC(=O)N1CCc2cc(S(=O)(=O)NCc3ccc(F)cc3)ccc21 ?
CBX7 inh: 1.1

What do the screens show for `Cc1ccccc1Nc1c(-c2ccc(N(C)C)cc2)nc2cccc(C)n12`?
CBX7 inh: 0.46*

How did CC1CCCN(S(=O)(=O)c2ccc(C(=O)Nc3nc(-c4ccccn4)cs3)cc2)C1 (stereo unspecified) do in these assays?
CBX7 inh: 0.22*

How did Cc1nc(N2CCCC2)c2c(C)c(C)sc2n1 do in these assays?
CBX7 inh: 1.2

What do the screens show for `COc1cc(OC)cc(-c2nnc(NC(=O)c3ccc(S(=O)(=O)N4CCCC4)cc3)o2)c1`?
CBX7 inh: 0.86

What do the screens show for `CC1CC(C)CN(c2nnc(NC(=O)Nc3ccc(F)cc3)s2)C1` (stereo unspecified)?
CBX7 inh: 0.98

Results for CC1=Nc2cc(C(=O)NCCc3ccccc3)ccc2Sc2ccccc21 ?
CBX7 inh: 1.1

How did Cc1c(C(=O)c2ccccc2)nnn1-c1cnn(-c2ccccc2)c(=O)c1Br do in these assays?
CBX7 inh: 0.92

Results for Cc1ccc(C)c(CN2C(=O)c3ccccc3Sc3ccc(C(=O)NCCCOC(C)C)cc32)c1 ?
CBX7 inh: 0.85

Results for Cc1c(NC(=O)c2ncn[nH]2)cccc1-c1nc2cc(Cl)ccc2o1 ?
CBX7 inh: 0.12*

How did O=C(CN1C(=O)CSc2ccccc21)NCCN1CCOCC1 do in these assays?
CBX7 inh: 0.48*

Results for C=CCNC(=O)Cc1c(C)n(C(=O)c2ccc(Cl)cc2)c2ccc(OC)cc12 ?
CBX7 inh: 1

Results for COc1ccc(-c2noc(N(C)CC(=O)Nc3cc(C)on3)n2)cc1 ?
CBX7 inh: 0*

Results for COc1ccc(NC(=O)c2c(NCc3cccnc3)sc3c2CCC(C)C3)c(OC)c1 (stereo unspecified) ?
CBX7 inh: 0.46*

What do the screens show for `CC(C)OCc1ccc(O)c2ncccc12`?
CBX7 inh: 0.0041*

How did O=C(CN1C(=O)c2ccccc2C1=O)Nc1nc(-c2ccc3c(c2)OCO3)cs1 do in these assays?
CBX7 inh: 1.1

How did Cc1ccc(C(=O)c2oc3ccccc3c2NC(=O)COc2ccc(F)cc2)cc1 do in these assays?
CBX7 inh: 1.1

Results for Cc1cccc2nc(-c3ccc(Cl)cc3)c(Nc3ccc4c(c3)OCO4)n12 ?
CBX7 inh: 0.68

What do the screens show for `CC1CCCCC1NC(=O)C(C)C1Sc2ccccc2NC1=O` (stereo unspecified)?
CBX7 inh: 1

How did COc1cc2c(cc1OC)C1C(C(=O)Nc3ccc(Cl)cn3)c3ccccc3C(=O)N1CC2 (stereo unspecified) do in these assays?
CBX7 inh: 0.93

How did COc1ccc(C(NC(=O)CCc2ccccc2)c2ccc3cccnc3c2O)cc1OC (stereo unspecified) do in these assays?
CBX7 inh: 0.039*

What do the screens show for `CCCOC(=O)c1cc(-c2ccc(OC)cc2)nc2ccc(Cl)cc12`?
CBX7 inh: 1.6

How did Brc1ccc(CNc2ccc3c(c2)ncn3-c2ccccc2)cc1 do in these assays?
CBX7 inh: 0.24*

How did Cc1ccccc1-c1nnc(NC(=O)c2c(-c3ccccc3Cl)noc2C)s1 do in these assays?
CBX7 inh: 1.1

Results for COc1ccccc1C(=O)N1CC(=O)Nc2ccc(F)cc2C1c1ccccc1 (stereo unspecified) ?
CBX7 inh: 1.1

Results for O=C(Cc1cccc(C(F)(F)F)c1)Nc1ccc2nc3n(c(=O)c2c1)CCCCC3 ?
CBX7 inh: 0.99

Results for Cc1cccc(C(=O)N(Cc2nc(-c3cccc(C)c3)no2)C(C)C)c1 ?
CBX7 inh: 0.98

What do the screens show for `Cc1ccc(-c2noc(CCC(=O)N(C)c3cccc(Cl)c3)n2)cc1`?
CBX7 inh: 1.1

What do the screens show for `CCN(CC)S(=O)(=O)c1ccc(C(=O)Nc2ccccc2-c2nc3ccccc3s2)cc1`?
CBX7 inh: 1.1

What do the screens show for `Fc1ccc(-c2nnc3ccc(NCc4cccnc4)nn23)cc1`?
CBX7 inh: 1.3

Results for Cc1cccc(-c2nnc(NC(=O)c3ccc(Cl)cc3)o2)c1 ?
CBX7 inh: 0.86

Results for COC(=O)c1c[nH]n2c(NCCc3ccccc3)c(-c3ccc(C)cc3)nc12 ?
CBX7 inh: 0.84

Results for CCCCc1ccc(-c2ccc(Br)cc2O)nc1 ?
CBX7 inh: 1

What do the screens show for `Cc1c(Cl)cccc1Nc1nc(-c2cccnc2)cs1`?
CBX7 inh: 0.88

What do the screens show for `COc1ccc(-c2nnc(NC(=O)c3ccc(S(=O)(=O)N4CCCC4)cc3)o2)cc1`?
CBX7 inh: 0.56

What do the screens show for `O=C(Nc1nnc(C2CC2)o1)c1ccc(S(=O)(=O)N2CCCC2)cc1`?
CBX7 inh: 0.45*

What do the screens show for `COc1ccc(C2CC(=O)N(Cc3ccccc3)c3ccccc3S2)cc1OC` (stereo unspecified)?
CBX7 inh: 0.95

Results for COc1cccc(NC(=O)Nc2cccc(C)n2)c1 ?
CBX7 inh: 1.1

What do the screens show for `CCN(CC)CCCNC(=O)c1n[nH]c(=O)c2ccccc12`?
CBX7 inh: 0.97

What do the screens show for `COc1ccc(C(=O)Nc2nnc(-c3cccc(C)c3)o2)cc1OC`?
CBX7 inh: 0.018*

Results for O=C(Cc1ccccc1)Nc1c2c(nc3ccccc13)CCC2 ?
CBX7 inh: 0.79

Results for COc1ccc(-c2c(C)nn3c(NCc4ccc(F)cc4)cc(C)nc23)cc1OC ?
CBX7 inh: 0.89

Results for CCOc1ccc(C2NCCc3c2[nH]c2ccccc32)cc1 (stereo unspecified) ?
CBX7 inh: 0.72

How did Brc1ccc(-c2nc(-c3ccccc3)c(-c3ccc(Sc4ccccc4)cc3)[nH]2)cc1 do in these assays?
CBX7 inh: 0.86

How did CCCCCOc1ccc(C(=O)Nc2ccc(-c3nc4ccccc4[nH]3)cc2)cc1 do in these assays?
CBX7 inh: 0.89

Results for CCOCCCNC(=O)C1CCCN(c2nc3ccc(OCC)cc3s2)C1 (stereo unspecified) ?
CBX7 inh: 1.1

High-throughput results from PubChem.
